Screening data from PubChem.
TEAD-YAP block: TEAD-YAP interaction inhibition; inhibition, % at 9.12 µM; HEK-TIYL cells, TEAD-Gal4/YAP UAS-luciferase luminescence; actives 1.4% (n = 640,000); in the data active = inhibition above about 32%;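 also: 0% = median of test compound wells and 100% = reference inhibitor wells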
FBW7 activator: human FBW7 E3 ligase activation, primary screen; actives 0.13% (n = 650,000); Q969H0; AlphaScreen FBW7–phospho-cyclin E peptide binding, activator screen; AID 1259310; normalized activity (activation), % at 26.1 µM; in the data active = normalized activity above about 1.9%;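 also: purified mutant Fbw7 with reduced substrate affinity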
MITF inh: blocks human microphthalmia-associated transcription factor; O75030; AlphaScreen MITF homodimerization, bead proximity signal; inhibition, % at 2.6 µM; actives 0.91% (n = 650,000); AID 1259374; in the data active = inhibition above about 50%;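 also: 0% = vehicle wells with protein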
GPR151 activ: human GPR151 activation. Q8TDV0. PathHunter beta-arrestin GPR151 cells, luminescence. activation, % at 11.2 µM. actives 1% (n = 650,000); in the data active = activation above about 4.9%;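 also: 0% = median of compound wells and 100% = cells with positive control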
Target sequence (Q8TDV0 whole entry, looked up): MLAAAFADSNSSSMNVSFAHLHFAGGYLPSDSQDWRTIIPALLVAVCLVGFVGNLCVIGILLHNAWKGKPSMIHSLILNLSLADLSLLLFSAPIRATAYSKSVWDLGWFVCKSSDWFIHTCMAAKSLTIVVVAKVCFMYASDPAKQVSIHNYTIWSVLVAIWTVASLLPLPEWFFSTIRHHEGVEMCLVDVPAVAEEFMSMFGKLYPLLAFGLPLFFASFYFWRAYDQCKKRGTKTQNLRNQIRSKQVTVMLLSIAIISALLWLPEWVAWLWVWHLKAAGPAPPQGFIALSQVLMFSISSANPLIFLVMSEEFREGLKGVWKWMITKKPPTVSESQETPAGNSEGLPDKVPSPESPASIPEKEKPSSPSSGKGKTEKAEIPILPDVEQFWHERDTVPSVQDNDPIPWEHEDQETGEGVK
Active calls of the source: *. The list is not random: actives were taken first. Their share in the collection is about 3.5%.

Results for Cc1ccc(NCc2nc3ccccc3n2C)cc1 ?
TEAD-YAP block: 35*; FBW7 activator: 0; MITF inh: 23; GPR151 activ: -5

How did COC(=O)C1=C(C)Nc2nnnn2C1c1ccc(OC)cc1 (stereo not given) do in these assays?
TEAD-YAP block: 4; FBW7 activator: 1; MITF inh: 8; GPR151 activ: -1

What do the screens show for `CCCNC(=O)CCn1nc(-c2ccc(C)cc2)c2ccccc2c1=O`?
TEAD-YAP block: 2; FBW7 activator: 0; MITF inh: 17; GPR151 activ: 0

Results for CCCC(Nc1ncnc2sccc12)c1ccccc1 (stereo not given) ?
TEAD-YAP block: 21; FBW7 activator: 0; MITF inh: -7; GPR151 activ: -1

How did Oc1ccc(/C=N/N/C(=N/c2ccccn2)c2ccccn2)c(O)c1 do in these assays?
TEAD-YAP block: 59*; FBW7 activator: -2; MITF inh: 45; GPR151 activ: -4

How did CC1=CC2=NC(=O)/C(=C\c3ccc([N+](=O)[O-])o3)C(=N)N2O1 do in these assays?
TEAD-YAP block: 4; FBW7 activator: 0; MITF inh: 65*; GPR151 activ: 1

Results for Cc1nc2cc(NC(=O)N3c4ccccc4CC3C)ccc2n1C (stereo not given) ?
TEAD-YAP block: 37*; FBW7 activator: 0; MITF inh: -5; GPR151 activ: -2

Results for Oc1ccc(O)c(CN2CCCCCC2)c1 ?
TEAD-YAP block: -2; FBW7 activator: -1; MITF inh: 82*; GPR151 activ: -1

How did O=C(Nc1cccs1)Nc1ccccc1NC(=O)c1ccccc1F do in these assays?
TEAD-YAP block: -39; FBW7 activator: 0; MITF inh: 11; GPR151 activ: 0

What do the screens show for `Cc1ccc(CCNC(=O)Cn2nc(-c3ccccc3)ccc2=O)cc1`?
TEAD-YAP block: 10; FBW7 activator: 0; MITF inh: 0; GPR151 activ: 1

Results for O=C(O)CCCNC(=O)c1ccc(Cl)c(Cl)c1 ?
TEAD-YAP block: -9; FBW7 activator: 0; MITF inh: -3; GPR151 activ: 0

Results for CC(=O)Nc1ccccc1OS(=O)(=O)c1cc(Br)ccc1Br ?
TEAD-YAP block: 4; FBW7 activator: 0; MITF inh: 8; GPR151 activ: -1

How did CCOc1cc(/C=N/n2cnc3sc4c(c3c2=O)CCCC4)cc([N+](=O)[O-])c1O do in these assays?
TEAD-YAP block: 0; FBW7 activator: 0; MITF inh: -2; GPR151 activ: 1

What do the screens show for `COc1ccc(Br)cc1C1C(C#N)=C(N)Oc2cc3c(cc21)OCO3` (stereo not given)?
TEAD-YAP block: 47*; FBW7 activator: 0; MITF inh: -14; GPR151 activ: 0

Results for COC(=O)c1c(NC(=O)/C=C/C(=O)O)sc(Cc2ccccc2)c1C ?
TEAD-YAP block: 36*; FBW7 activator: 1; MITF inh: 2; GPR151 activ: -1

Results for Cc1cccc(OC(=O)c2nc(S(C)(=O)=O)ncc2Cl)c1C ?
TEAD-YAP block: 56*; FBW7 activator: 0; MITF inh: 15; GPR151 activ: 0

What do the screens show for `COc1ccc(NC(=O)COc2ccc3ccc(=O)oc3c2)cc1OC`?
TEAD-YAP block: -1; FBW7 activator: 0; MITF inh: 43; GPR151 activ: -1

How did CCCNc1ccnc2c(-c3cccc(CO)c3)cnn12 do in these assays?
TEAD-YAP block: 102*; FBW7 activator: 0; MITF inh: 2; GPR151 activ: -5

How did Cc1ccc(C(C)C)c(OCCN=Cc2c(O)n(C)c(=O)n(C)c2=O)c1 do in these assays?
TEAD-YAP block: 33*; FBW7 activator: 0; MITF inh: 1; GPR151 activ: -1

Results for NC(=O)c1c(NC(=O)c2cccc([N+](=O)[O-])c2)sc2c1CCCC2 ?
TEAD-YAP block: -5; FBW7 activator: 0; MITF inh: 9; GPR151 activ: 1

What do the screens show for `Cc1ccc2nc3c(nc2c1)-c1ccccc1C3=O`?
TEAD-YAP block: -17; FBW7 activator: 0; MITF inh: -4; GPR151 activ: 0

What do the screens show for `O=C(/C=C/c1ccc(O)c(O)c1)c1ccc(O[C@@H]2O[C@H](CO)[C@@H](O)[C@H](O)[C@H]2O)c(O)c1O`?
TEAD-YAP block: 2; FBW7 activator: 0; MITF inh: 56*; GPR151 activ: 3

How did CCCCC(C(=O)Nc1ccccc1)C(=O)Nc1ccccc1 do in these assays?
TEAD-YAP block: 12; FBW7 activator: 0; MITF inh: 12; GPR151 activ: -1

What do the screens show for `CCOC(=O)C(C)Oc1ccc2cc(-c3ccccc3)c(=O)oc2c1` (stereo not given)?
TEAD-YAP block: 18; FBW7 activator: 2.3*; MITF inh: -4; GPR151 activ: -4

Results for CC(=O)Nc1ccc(/C=C(\C#N)c2nc3ccccc3[nH]2)cc1 ?
TEAD-YAP block: -31; FBW7 activator: 0; MITF inh: 3; GPR151 activ: 0

How did O=C(N1CCN(c2ccccc2)CC1)C12CC3CC(CC(O)(C3)C1)C2 do in these assays?
TEAD-YAP block: -7; FBW7 activator: 0; MITF inh: 5; GPR151 activ: -2

Results for COc1ccc(C(=O)N(Cc2ccccc2)c2ccccn2)cc1 ?
TEAD-YAP block: -5; FBW7 activator: 0; MITF inh: 15; GPR151 activ: 1

How did COC(=O)CSc1nnc(-c2ccc(C)cc2)o1 do in these assays?
TEAD-YAP block: 1; FBW7 activator: 0; MITF inh: 4; GPR151 activ: -1

Results for CCOc1ccc(NC(=O)c2ccc(F)c(S(=O)(=O)N3CCN(c4ccccc4)CC3)c2)cc1 ?
TEAD-YAP block: 37*; FBW7 activator: 0; MITF inh: 0; GPR151 activ: 1

What do the screens show for `COC(=O)c1ccc([C@@H]2Nc3ccc(C(=O)O)cc3[C@@H]3C=CC[C@@H]32)cc1`?
TEAD-YAP block: 12; FBW7 activator: -1; MITF inh: 73*; GPR151 activ: 0

What do the screens show for `Cc1ccc(C)c(N2CCN(C(=O)C34CC5CC(C3)CC(n3nnc(C)n3)(C5)C4)CC2)c1`?
TEAD-YAP block: 37*; FBW7 activator: 1; MITF inh: 24; GPR151 activ: -1

How did O=C(CCl)NCc1ccc2[nH]c3c(c2c1)CCCC3 do in these assays?
TEAD-YAP block: 34*; FBW7 activator: 0; MITF inh: 15; GPR151 activ: 2

Results for Oc1c(CN2CCCCC2)cc(Br)c2cccnc12 ?
TEAD-YAP block: 58*; FBW7 activator: -1; MITF inh: 98*; GPR151 activ: 0

How did COc1ccc(/C=C/C(=O)NCCc2nc3ccccc3[nH]2)cc1OC do in these assays?
TEAD-YAP block: -2; FBW7 activator: 0; MITF inh: -1; GPR151 activ: 0

Results for COc1ccccc1Nc1nc(-c2cc3ccccc3oc2=O)cs1 ?
TEAD-YAP block: 43*; FBW7 activator: 1; MITF inh: 13; GPR151 activ: 0

How did Cc1ccc(-n2cc(-c3ccccc3)c3c(NC(C)C)ncnc32)cc1 do in these assays?
TEAD-YAP block: -7; FBW7 activator: 0; MITF inh: -1; GPR151 activ: -1
